Only a selection was taken, and hits are over-represented in it overall.
ROC1-CUL1 inh = blocks human RBX1-Cullin-1 di-ubiquitin formation; inhibition, % at 10 µM; AID 1347404; 140,000 tested, 0.6% active; in vitro K48 di-Ub FRET, acceptor:donor ratio, 45 min; in the data active means inhibition above about 25%
An asterisk follows results filed as active.

SMILES | ROC1-CUL1 inh
COc1cc(C)c(CC2=NC(=S)N(c3ccc(Cl)cc3)C2=O)cc1C(C)C | 8
CCN1CC=C2C(C#N)C(=N)C(C#N)(C#N)C(C3C=CCCC3)C2C1 (stereo not given) | -1
CC1=C([N+](=O)[O-])CS(=O)(=O)/C1=C\c1ccco1 | 7
COc1ccc(OC)c2c1C(=O)c1ccccc1-2 | -1
CC(C)(C)c1ccc(S(=O)(=O)Nc2cc(SCC(=O)O)c(O)c3ccccc23)cc1 | 92*
COc1cc(C2C(C(=O)c3cc4ccccc4o3)C(=O)C(=O)N2c2nnc(C)s2)ccc1OCc1ccccc1 (stereo not given) | 65*
C=CCn1c(CNc2cccc3ccccc23)nnc1SC(C)C(=O)N/N=C/c1ccc(OC)cc1OC (stereo not given) | 42*
CCCCCCCc1nn2c(N)c(C=C3C=C(Cl)C(=O)C(Cl)=C3)c(=O)nc2s1 | 95*
CC(=O)Oc1cccc(/C=C2/C(=O)NN(c3ccc(C)c(C)c3)C2=O)c1 | 2
Cc1noc(C)c1CC(=O)NC1CCCc2nc(-c3ccccc3)ncc21 (stereo not given) | -5
Cc1ccc(-n2c(Cl)c(Cl)nc(Cl)c2=O)cc1 | 45*
CCCCOC(=O)c1cc(-c2ccc(CC3=NC(=S)NC3=O)o2)ccc1Cl | 1
O=c1c(SCc2ccco2)c(SCc2ccco2)cnn1-c1ccccc1 | 31*
O=C1NC(=S)N(c2ccccc2)C(=O)/C1=C/c1ccc(Sc2ccc(Cl)cc2)s1 | 33*
Clc1ccc(-c2cnc3ccccc3n2)cc1 | 0
CC(C)(C)NC(=O)NCc1cccnc1Oc1ccccc1F | 11
COc1cc(/C=C/c2nn(-c3ccc(Br)cc3)c3c(=O)ccccc23)cc(OC)c1OC | 6
Cc1cccc(OCCCOc2c(Cl)cc(Cl)cc2/C=C2\C(=O)NN(c3ccccc3)C2=O)c1 | 7
COc1cc(/C=C2\C(=O)NN(c3ccc(C)cc3)C2=O)cc([N+](=O)[O-])c1O | 6
COc1cc(-c2ccc(SC)cc2)cc2c1OCCN(Cc1ccsc1)C2 | 4
NN1C(=O)/C(=C\c2ccc(O)cc2)SC1=S | 7
COC(=O)c1ccc(NC(=O)CSc2nc(C)nc3sc4c(c23)CCC4)cc1 | 3
CC1(C)CC(=O)C2C(=NC3=C(C(=O)CC(C)(C)C3)C2c2ccc(OCc3ccc(C(=O)O)cc3)c(Br)c2)C1 (stereo not given) | 3
COC(=O)C1C(C)=NC2=C(C(=O)CC(c3ccc(OC)cc3)C2)C1c1ccc2c(c1)OCO2 (stereo not given) | 2
O=C(CCc1ccccc1)N/N=C/c1cccc(Cl)c1Cl | 0
SMILES | ROC1-CUL1 inh
Cc1cccc(N2CCN(c3cccc(C)c3)C2c2ccc(Cl)cc2Cl)c1 | 1
N=C1/C(=C/c2cccc(OC(=O)c3cccs3)c2)C(=O)N=C2SC(c3cccs3)=NN12 | 95*
COCc1cc(=O)[nH]c(-c2ccc(CN3CCN(C(=O)N(C)C)CC3)cc2)n1 | -1
COc1ccc(-n2nc([N+](=O)[O-])c(=O)c3ccc(Cl)cc32)cc1 | 8
O=C(NCCN1CCOCC1)c1ccc(N2CCC(NCc3cccc(C(F)(F)F)c3)CC2)cc1 | 0
O=C(O)c1ccc(Cl)c(-c2ccc(/C=N/Nc3ccccc3)o2)c1 | 2
COc1ccccc1C1C(C(=O)N2CCCCC2)C(C)=Nc2nc3ccccc3n21 (stereo not given) | -6
COc1cc(C=C2C(=O)OC(c3ccccc3)OC2=O)cc(Cl)c1O (stereo not given) | 8
COc1ccc2c(c1)-c1nc(NC(=O)c3ccccc3F)sc1CC2 | 2
CCSc1cnn(-c2ccccc2)c(=O)c1SCC | 15
COc1ccc(C2c3sc4ccccc4c3OC(=N)C2C#N)c(OC)c1 (stereo not given) | -3
CC(=C/c1ccccc1)/C=C1\SC(=S)N(C(C(=O)O)c2ccccc2)C1=O (stereo not given) | 105*
O=C(NC1(C(F)(F)F)Oc2ccc(Cl)cc2O1)N1CCc2ccccc2C1 (stereo not given) | -8
COC(=O)NNc1ccnc2cc(Cl)ccc12 | 1
O=C1c2ccccc2C(=O)c2c1nnn2Cc1ccc(F)cc1 | 13
CN(C)S(=O)(=O)N1CCC(C(=O)Nc2ccc(Br)c(Cl)c2)CC1 | -5
CCOC(=O)CN1C(=O)S/C(=C/c2cc(Cl)c(OCc3cccc(C(=O)O)c3)c(OCC)c2)C1=O | -4
CN1C(=O)C(C=NCc2ccccc2)c2ccccc21 (stereo not given) | -2
COCCCNc1nc2c(c(=O)n(C)c(=O)n2C)n1Cc1ccccc1 | 0
Cc1c(C(=O)NCC2CCCO2)nnn1-c1ccccc1 (stereo not given) | -5
O=C1/C(=C\c2ccc(-c3ccc(Cl)c(Cl)c3)o2)SC(=Nc2ccccc2)N1Cc1ccco1 | 1
CC(C)(C)c1cc(/C=C2\N=C(SCc3ccccc3Cl)SC2=O)cc(C(C)(C)C)c1O | 5
Cc1ccc(NC(=O)c2cccc3c2C(=O)c2ccccc2-3)cc1 | 2
COc1cc(/C=C2\C(=O)NN(c3ccccc3)C2=O)cc(I)c1OCCCOc1ccc(Cl)cc1 | 0
O=C1C=CC(=O)C(C(C=NCc2ccccc2)[N+](=O)[O-])=C1 (stereo not given) | 97*
COc1cc(NS(=O)(=O)c2ccc(NS(=O)(=O)c3ccccc3)cc2)nc(OC)n1 | -5
O=C(Cc1ccccc1)Nc1ccccc1O | -2
Cc1ccccc1-c1cnnc(NCCCn2cccn2)n1 | -4
